Screens (PubChem)
The sample as a whole holds a higher share of hits than the screen did.
DUX4 inh: inhibitors of DUX4-driven ZSCAN4 reporter expression, primary screen, 293T cells, Gaussia and Italica luciferase; 293T-iDUX4 ZSCAN4-Gaussia luciferase reporter, 24 h; active compounds read low; activity change, negative = inhibition, % (test concentration not listed); 37,000 tested, 0.8% active; AID 1224904, 2016;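 active = mean inhibition of at least 10% in the main channel, exceeding the control channel by a set limit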
A number is an active result; ! = not confirmed by another sample.

What do the screens show for `COCC#Cc1ccc([C@@H]2[C@H](CO)N3CCCCN(Cc4ccncc4)C[C@@H]23)cc1`?
DUX4 inh: inactive

Results for COC(=O)[C@@H]1[C@@H](CO)[C@@H]2Cn3c(cccc3=O)[C@@H]2N1CC1CCCCC1 ?
DUX4 inh: inactive

What do the screens show for `COc1cccc(NC(=O)N2CC(=O)N3[C@H](C2)[C@H](c2ccc(C4=CCCCC4)cc2)[C@@H]3CO)c1`?
DUX4 inh: inactive

Results for CCCNC(=O)C[C@H]1CC[C@@H]2[C@H](COC[C@@H](O)CN2C(=O)Nc2ccccc2OC)O1 ?
DUX4 inh: inactive

Results for O=C1CN(S(=O)(=O)c2ccccc2)C[C@H]2[C@H](c3ccc(Br)cc3)[C@@H](CO)N12 ?
DUX4 inh: inactive

What do the screens show for `C[C@H](CO)N1C[C@H](C)[C@H](CN(C)Cc2cccc3c2OCCCO3)OCc2ccccc2-c2ccccc2C1=O`?
DUX4 inh: inactive

What do the screens show for `C/C=C/c1cccc(-c2nc(C(=O)NCCC)cc3c2[C@@H](CCO)N([S@](=O)C(C)(C)C)C3)c1`?
DUX4 inh: inactive

What do the screens show for `CN(C)C(=O)c1ccc(-c2ccc([C@H]3[C@H]4CN(CCC(F)(F)F)CCCCN4[C@H]3CO)cc2)cc1`?
DUX4 inh: inactive

Results for COCC(=O)N1[C@H](CO)[C@@H](c2ccccc2C2=CCCCC2)[C@@H]1C#N ?
DUX4 inh: inactive

What do the screens show for `C[C@@H]1CN([C@H](C)CO)C(=O)c2c(c3ccccc3n2C)-c2ccccc2CO[C@H]1CN(C)Cc1ccccc1C(F)(F)F`?
DUX4 inh: -49

How did O=C(C1CC1)N1CCCCN2[C@H](C1)[C@H](c1ccc(-c3cccc(F)c3)cc1)[C@@H]2CO do in these assays?
DUX4 inh: inactive

How did Cc1cccc(-c2ccc([C@@H]3[C@@H](CO)N4CCCCN(Cc5ccncc5)C[C@H]34)cc2)c1 do in these assays?
DUX4 inh: inactive

Results for OC[C@@H]1[C@H](c2ccc(C#CC3(O)CCCC3)cc2)[C@H]2CN(Cc3ccncc3)CCCCN12 ?
DUX4 inh: inactive

How did CC(C)C#Cc1ccc([C@H]2[C@H]3CN(Cc4ccccn4)CCCCN3[C@H]2CO)cc1 do in these assays?
DUX4 inh: inactive

What do the screens show for `COc1ccccc1CN(C)C[C@@H]1OCc2ccccc2-c2c(n(C)c3ccccc23)C(=O)N([C@@H](C)CO)C[C@@H]1C`?
DUX4 inh: -32

Results for COc1ccc2c3c([nH]c2c1)[C@@H](CO)N(Cc1ccc(Cl)cc1)CC31CCN(C(=O)CN(C)C)CC1 ?
DUX4 inh: inactive

What do the screens show for `O=C(C[C@H]1CC[C@H]2[C@@H](COC[C@H](O)CN2Cc2ccccc2F)O1)NCc1ccccc1F`?
DUX4 inh: inactive

How did N#Cc1ccc(-c2ccc(C3[C@@H]4CN(C(=O)Nc5ccc(C(F)(F)F)cc5)C[C@H]3N4)cc2)cc1 (stereo partly specified) do in these assays?
DUX4 inh: -49!

Results for COc1ccc(CNC(=O)N(C)C[C@H]2OCc3ccccc3-c3c(n(C)c4ccccc34)C(=O)N([C@H](C)CO)C[C@H]2C)cc1 ?
DUX4 inh: inactive

How did C[C@@H]1CN([C@H](C)CO)C(=O)c2ccccc2-c2ccccc2CO[C@@H]1CN(C)S(=O)(=O)c1cccc(F)c1 do in these assays?
DUX4 inh: inactive

What do the screens show for `CC(C)CC#Cc1ccc([C@H]2[C@@H](CO)N3C(=O)CN(C(=O)Cc4ccccc4)C[C@@H]23)cc1`?
DUX4 inh: inactive

How did COc1ccc(C#Cc2ccc([C@H]3[C@H]4CN(Cc5ccncc5)CCCCN4[C@H]3CO)cc2)cc1 do in these assays?
DUX4 inh: -55

Results for CC(=O)N(C)C[C@H]1[C@H](c2ccc(-c3ccc(F)cc3)cc2)[C@@H](CO)N1C(C)=O ?
DUX4 inh: inactive

Results for C/C=C/c1ccc([C@@H]2[C@@H](CO)N3CCCCN(S(=O)(=O)c4ccc(F)cc4)C[C@@H]23)cc1 ?
DUX4 inh: inactive

How did COCC#Cc1ccc([C@H]2[C@@H](CO)N3CCCCN(C(=O)Nc4cc(F)ccc4F)C[C@H]23)cc1 do in these assays?
DUX4 inh: -23

What do the screens show for `C[C@H]1CN([C@@H](C)CO)C(=O)CCCn2nncc2CO[C@@H]1CN(C)Cc1ccc(O)cc1`?
DUX4 inh: inactive

How did O=C(Nc1cccc(Cl)c1)N1C[C@H]2[C@@H](c3ccccc31)[C@@H](CO)N2C(=O)C1CCCC1 do in these assays?
DUX4 inh: inactive

Results for C[C@H](CO)N1C[C@H](C)[C@@H](CN(C)S(=O)(=O)c2ccc(F)cc2)OCc2ccccc2-c2c(n(C)c3ccccc23)C1=O ?
DUX4 inh: inactive

What do the screens show for `O=C(Nc1ccccc1F)N1CCCCN2[C@H](C1)[C@H](c1ccc(/C=C/c3ccccc3)cc1)[C@@H]2CO`?
DUX4 inh: inactive

Results for COCCNC(=O)C[C@H]1CC[C@H]2[C@@H](COc3ccc(NC(=O)Cc4ccccc4)cc3C(=O)N2C)O1 ?
DUX4 inh: inactive

Results for C[C@H]1CN([C@@H](C)CO)C(=O)CCCn2cc(nn2)CO[C@H]1CN(C)C(=O)NC1CCCCC1 ?
DUX4 inh: inactive

Results for CC(=O)N(C)C[C@H]1Oc2cc(-c3ccc(C)cc3)ccc2S(=O)(=O)N([C@H](C)CO)C[C@H]1C ?
DUX4 inh: inactive

How did C[C@H]1CN([C@@H](C)CO)C(=O)c2cc(-c3ccc(C(=O)N(C)C)cc3)cnc2O[C@@H]1CN(C)C(=O)c1cccnc1 do in these assays?
DUX4 inh: inactive

Results for C[C@H]1CN([C@@H](C)CO)C(=O)c2c(c3ccccc3n2C)-c2ccccc2CO[C@H]1CN(C)S(C)(=O)=O ?
DUX4 inh: inactive

How did COc1cccc(CNC(=O)C[C@@H]2CC[C@H]3[C@H](COc4ccc(NC(C)=O)cc4C(=O)N3C)O2)c1 do in these assays?
DUX4 inh: inactive

How did OC[C@H]1[C@@H](c2ccc(C#Cc3ccccc3F)cc2)[C@@H]2CN(Cc3cncnc3)CCCCN12 do in these assays?
DUX4 inh: inactive

How did C[C@H](CO)N1C[C@H](C)[C@@H](CN(C)Cc2ccc(C(F)(F)F)cc2)OCc2cnnn2CCCC1=O do in these assays?
DUX4 inh: inactive

Results for OC[C@@H]1[C@@H](c2ccc(C#Cc3ccccc3F)cc2)[C@@H]2CN(CC3CCOCC3)CCCCN12 ?
DUX4 inh: -28

What do the screens show for `COc1ccc(C#Cc2ccc([C@H]3[C@H](CO)N4CCCCN(C)C[C@@H]34)cc2)cc1`?
DUX4 inh: -26

Results for CN1C(=O)c2cc(NS(C)(=O)=O)ccc2OC[C@H]2O[C@@H](CC(=O)O)CC[C@H]21 ?
DUX4 inh: inactive

What do the screens show for `Cc1ccccc1-c1ccc([C@@H]2[C@H]3CN(C(=O)Nc4cccc(F)c4)CCCCN3[C@H]2CO)cc1`?
DUX4 inh: -43

How did COCC(=O)N1CC(=O)N2[C@H](C1)[C@H](c1ccc(C#Cc3cccnc3)cc1)[C@@H]2CO do in these assays?
DUX4 inh: inactive

What do the screens show for `COc1cccc(NC(=O)N2CC(=O)N3[C@@H](CO)[C@H](c4ccc(C#CC5CCCCC5)cc4)[C@@H]3C2)c1`?
DUX4 inh: -47

What do the screens show for `COc1ccc(C#Cc2ccc([C@@H]3[C@@H](CO)N4CCCCN(Cc5ccncc5)C[C@H]34)cc2)cc1`?
DUX4 inh: -26

What do the screens show for `CCS(=O)(=O)N1CCCCN2[C@H](C1)[C@@H](c1ccc(-c3ccccc3C)cc1)[C@@H]2CO`?
DUX4 inh: inactive

How did O=C(NC1CCCCC1)[C@H]1[C@H](CO)[C@H]2Cn3c(cccc3=O)[C@H]2N1CC1CCOCC1 do in these assays?
DUX4 inh: inactive

What do the screens show for `COc1ccccc1C(=O)N1C[C@H]2[C@@H](c3ccccc31)[C@@H](CO)N2CC1CCCC1`?
DUX4 inh: inactive
